Measurements: PubChem BioAssay (NCI)
About 83,000 compounds went through this panel and 20% of them were active in at least one assay; those are over-represented in the sample as a whole.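 Step 1: grow cells in 96-well plates. Step 2: add test compound at a single concentration. Step 3: incubate 48 h. Step 4: record percent growth.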 Unmarked numbers belong to inactive results. Activity calls are given as the source filed them. Rule for the calls: active = growth percent below 10; inactive = the rest.

Tests used:
Assay in all cases: NCI-60 one-dose screen, 48 h (100 = growth as untreated, 0 = no growth, -100 = all killed)
Conditions in all cases: 10 µM
SR leukemia = test system: SR leukemia
RPMI-8226 leukemia = test system: RPMI-8226 leukemia
OVCAR-8 ovarian = test system: OVCAR-8 ovarian
OVCAR-5 ovarian = test system: OVCAR-5 ovarian
OVCAR-4 ovarian = test system: OVCAR-4 ovarian
SK-OV-3 ovarian = test system: SK-OV-3 ovarian
IGROV1 ovarian = test system: IGROV1 ovarian
OVCAR-3 ovarian = test system: OVCAR-3 ovarian
HS 578T breast = test system: HS 578T breast
NCI/ADR-RES ovarian = test system: NCI/ADR-RES ovarian

| SMILES | growth (SR leukemia) | growth (RPMI-8226 leukemia) | growth (OVCAR-8 ovarian) | growth (OVCAR-5 ovarian) | growth (OVCAR-4 ovarian) | growth (SK-OV-3 ovarian) | growth (IGROV1 ovarian) | growth (OVCAR-3 ovarian) | growth (HS 578T breast) | growth (NCI/ADR-RES ovarian) |
| --- | --- | --- | --- | --- | --- | --- | --- | --- | --- | --- |
| CC1(C)CC(OCCCC[P+](c2ccccc2)(c2ccccc2)c2ccccc2)CC(C)(C)N1O | 11.7% | -73.5% (active) | 6.29% (active) | 18.2% | 21.5% | -13.4% (active) | -21% (active) | -46.1% (active) | -10.5% (active) | 55.2% |
| COC(=O)CCCCCCCCC(C)c1ccc(C(C)=O)cc1 (stereo not given) | 94.2% | 121% | 104% | 98.4% | 120% | 102% | 110% | 108% | 93.9% | 103% |
| Cc1cc(Nc2cccc(F)c2)nc(NCc2ccccc2)n1 | 23% | -3.16% (active) | 19.2% | 60.9% | 15.9% | 80.6% | 27.1% | 0.169% (active) | 68.4% | 11% |
| CCc1ccc(-c2nnc(COc3ccc(-c4nc5ccc(C)cc5[nH]4)cc3OC)o2)cc1 | -31.5% (active) | -6.63% (active) | 39.9% | 92.4% | -59.8% (active) | 33.9% | 64.4% | 41.7% | 28.2% | 42.1% |
| COc1ccc(Cn2cc3c(c2-c2ccccc2)CC(C)(C)c2cnoc2-3)cc1 | 24.5% | 32.2% | 50.4% | 78% | 60.4% | 20% | 44.6% | 6.6% (active) | 9.84% (active) | 18.7% |
| Cc1ccc([P+](Cc2ccccc2)(c2ccccc2)c2ccccc2)cc1 | -11.9% (active) | -32.1% (active) | 3.59% (active) | 31.7% | 3.46% (active) | 21.3% | 0.953% (active) | 19.2% | 44.8% | 101% |
| COc1ccc(-c2cc(/C=C3\C(=O)Nc4cc(Cl)ccc43)[nH]n2)cc1OC | 21.9% | 79.8% | 104% | 95.7% | 85.6% | 78.2% | 50.7% | 53% | 60.5% | 62.5% |
| CCN1CCOC1C(C)C (stereo not given) | 81.7% | 106% | 108% | 99.2% | 113% | 100% | 108% | 111% | 109% | 102% |
| CCOC(=O)[C@@H](Cc1ccccc1)NC(=O)c1[nH]c2ccc(Cl)cc2c(=O)c1C | 61.3% | 83.1% | 97.8% | 106% | 102% | 100% | 96.2% | 111% | 94.2% | 106% |
| Cc1ccc(S(=O)(=O)Nc2cccc3[nH]c(C(F)(F)F)nc23)cc1 | 10.8% | -3.69% (active) | 31% | 35.3% | 36% | 4.74% (active) | 51.4% | 4.74% (active) | 24.4% | 4.81% (active) |
| O=C(OCc1ncc(-c2ccc(C(F)(F)F)cc2)c(NC2CCCCCC2)n1)c1c(F)c(F)c(F)c(F)c1F | 39.4% | -6.54% (active) | 44.1% | 88.3% | 49.4% | 91.8% | 63.7% | 29.8% | 65.3% | 96.3% |
| O=C(CCl)N1c2ccccc2Sc2ccc3ccccc3c21 | -11.4% (active) | -47.3% (active) | -24.2% (active) | 21% | -41.9% (active) | 17.6% | -71.2% (active) | -82.5% (active) | -0.68% (active) | -25.8% (active) |
| Nc1ccc(C2=CC(c3ccc(Cl)cc3)N3C=CSC3=N2)cc1 (stereo not given) | -11.5% (active) | -21.3% (active) | -1.84% (active) | -66.1% (active) | 0.424% (active) | -51% (active) | -88.8% (active) | -63.1% (active) | 16.8% | 31.6% |
| N#Cc1c2c([nH]c(=O)c1C(N)=O)CCCCC2 | 108% | 103% | 102% | 97.2% | 116% | 91.6% | 102% | 113% | 91.4% | 111% |
| CCN(CC)CC(O)Cc1ccc(OC)cc1 (stereo not given) | 104% | 108% | 110% | 106% | 113% | 114% | 122% | 125% | 107% | 113% |
| CCC(O)c1ccc(Br)cc1NC(=O)c1cccc(Cl)c1 (stereo not given) | 8.25% (active) | 18.2% | 13.9% | 50.4% | 24.9% | 34% | 10.4% | 33.8% | 51% | 5.46% (active) |
| CC(C)C[C@H](NC(=O)Cn1ccc(Nc2ccccc2)cc1=O)B(O)O | 4.14% (active) | 1.74% (active) | 54.4% | 33.9% | 47.5% | 51.7% | 53.4% | -45.4% (active) | 28.9% | 111% |
| COc1ccccc1CNCCCN1C(=O)c2ccc3c4c(ccc(c24)C1=O)C(=O)N(CCCNCCNCCCN)C3=O | 13.6% | 60.8% | 12.4% | 65.9% | -94.8% (active) | 52.8% | 13.4% | -14% (active) | 54.6% | 96.7% |
| O=C(N/N=C/c1ccccc1O)c1ccccc1 | 16.9% | -30.3% (active) | 21.7% | 47% | 21.4% | 40.3% | 22.1% | 10.9% | 82.9% | 13.4% |
| Cc1ccc(C)c(S(=O)(=O)NC2c3ccccc3Oc3ccccc32)c1 | 63% | 98.2% | 90.6% | 103% | 92.6% | 102% | 96% | 95.9% | 107% | 88.5% |
| O=C1/C(=C/c2ccc([N+](=O)[O-])s2)Oc2ccc(Cl)cc21 | 1.07% (active) | 0.77% (active) | 1.27% (active) | -80.6% (active) | -76.5% (active) | 7.47% (active) | -67.9% (active) | -68.8% (active) | 17.6% | 4.88% (active) |
| COc1cc(/C=C/C(=O)c2cc(-c3ccc(F)cc3)ccc2O)cc(OC)c1OC | 49.9% | 7.24% (active) | 66.7% | 97.5% | 68.3% | 89.5% | 84.1% | 82.4% | 86% | 72.1% |
| CCOC(=O)C1=C(Nc2ccc(OC)cc2)C(N)=NC1=N | 4.05% (active) | 24.7% | 54.5% | 65.6% | 59.8% | 34.1% | 65% | 17% | 48.5% | 28.4% |
| COc1cc2ccnc(C=O)c2cc1OC | 1.19% (active) | 50.6% | 44.2% | 93.1% | 80.9% | 106% | 70.5% | 24.9% | 93.4% | 54.4% |
| CS(=O)(=O)Nc1ccc(Nc2c3ccccc3nc3cc(Cl)ccc23)cc1 | 7.92% (active) | 41.3% | 25.5% | 63.1% | 56.7% | 42.6% | 29.8% | 56.3% | 81.8% | 44.8% |
| COc1ccc(C2=Cc3ccc(OC(C)=O)cc3OC2)cc1 | 64.5% | 83.4% | 95.8% | 101% | 88.1% | 119% | 102% | 93.1% | 103% | 85.2% |
| COC(=O)c1cnc2c(c1)Oc1ccccc1-c1ccnn1-2 | 85% | 95% | 91.9% | 108% | 103% | 95.4% | 95.7% | 114% | 93.7% | 105% |
| COc1ccc(-c2oncc2-c2cc(OC)c3c(c2)OCO3)cc1 | 7.62% (active) | 23.8% | 35.6% | 37.9% | 66.2% | 19.7% | 53.3% | 7.36% (active) | 4.09% (active) | 18.5% |
